PubChem BioAssay (NCI)
Compounds without any hit were thinned out: in the full panel of roughly 83,000, 20% have a hit.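 Testing used 96-well plates and a 48-hour single-concentration exposure. Example: -40 means 40% of the starting cells died.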 The source made the active and inactive calls.

Each compound was assayed on U251 CNS (assay: NCI-60 one-dose screen, 48 h (100 = growth as untreated, 0 = no growth, -100 = all killed)). Settings: 10 µM unless noted.
Method: Growth inhibition of the U251 human tumor cell line is measured as a screen for anti-cancer activity. Cells are grown in 96 well plates and exposed to the test compound for 48 hours. Compounds are tested at a single concentration, which is 10^-5 M for most compounds. The reported endpoint is percent growth (GI% or GIPRCNT), where numbers from 0 - 100% represent growth inhibition, and numbers from -100% - 0 represent cell death. For example, a value of 40 represents 60% growth inhibition. A value of 0 means no net growth occurred over the course of the experiment. A value of -40 indicates 40% of cells at the beginning of the experiment died by the end of the experiment. A value of -100 means all cells are dead at the end of the experiment.
NCI-60 Human Tumor Cell Lines Screen was performed using the standard one-dose NCI protocol, which is described in more detail at https://dtp.cancer.gov/discovery_development/nci-60/default.htm.
Compounds with GIPRCNT values below 10 were considered active. Activity score was based on GIPRCNT using the following formula: […]
Score is 0 for GIPRCNT values of 100 or above, 50 for GIPRCNT values of 0, and 100 for GIPRCNT values of -100.

| Compound | growth |
| --- | --- |
| Nc1ccccc1NC(=O)c1ccc(CN2CCC/C(=C\c3cccc(Cl)c3)C2=O)cc1 | 13.7% (inactive) |
| O=C1c2cccnc2C(=O)c2nc3cc(N4CCN(C5CC5)CC4)ccc3nc21 | -32.6% (active) |
| CCN1C(=O)/C(=c2\sc3n(c2=O)NC2C(N=3)N(CC)C(=O)N2CC)c2ccccc21 (stereo not given) | 33.4% (inactive) |
| OC(c1ccccc1)c1ccccn1 (stereo not given) | 96.1% (inactive) |
| Cc1ccc2[nH]c(=O)cc(-n3nncc3COc3ccc(C=O)cc3)c2c1 | 102% (inactive) |
| Clc1cc(Cl)cc(N2N=C(c3cccc(Nc4ccncc4)c3)CC2c2ccccc2)c1 (stereo not given) | -31.3% (active) |
| N#C/C(=C\c1ccc(Br)cc1)n1nnc2cccc(F)c21 | 15.6% (inactive) |
| COC(=O)CCCCCCCCC1(C)C=CC(C(C)O)=CC1 (stereo not given) | 98.5% (inactive) |
| c1ccc(-c2nn(-c3ccccc3)[n+](-c3cccc4ccccc34)n2)cc1 | 17.7% (inactive) |
| C=C1C(=O)O[C@H]2[C@H]1CC/C(COC(=O)NCCc1c[nH]c3ccc(Cl)cc13)=C\CC[C@@]1(C)O[C@@H]21 | -41.4% (active) |
| CC(=O)N1N=C(c2cccc(Nc3ccncc3)c2)CC1c1ccccc1 (stereo not given) | 72.9% (inactive) |
| CC(=O)NCCCS(=O)(=O)O | 102% (inactive) |
| CC(=O)c1cccc(NS(=O)(=O)c2cccc(C(=O)Nc3ccc(Br)cc3)c2)c1 | 62.7% [25 µM] (inactive) |
| Cc1ccc(O)c(C(=O)O)c1 | 92.6% (inactive) |
| CCOC(=O)c1cnc2c(cnn2CC)c1NN=C(C)C | 90.4% (inactive) |
| COc1cc2nnn3c4ncccc4c(N=O)c3c2cc1OC | 45.1% (inactive) |
| O=C(Nc1cccc(Cl)c1)Oc1c(Br)c(Br)c(Br)c(Br)c1Br | 91.9% (inactive) |
| Cc1ccc(-c2c(Br)c(OC(=O)CO[C@@H]3C[C@H](C)CC[C@H]3C(C)C)c(-c3ccc(C)cc3C)c(Br)c2OC(=O)CO[C@H]2C[C@@H](C)CC[C@@H]2C(C)C)c(C)c1 | 99.1% (inactive) |
| COc1cc(C2CC(c3cccc(Nc4ccncc4)c3)=NN2c2ccc(Cl)cc2)cc(OC)c1OC (stereo not given) | -53.2% (active) |
| O=C(CCN1CCCC1)Nc1ccc2c(NCc3ccc(F)cc3)c3ccccc3nc2c1 | -39.3% (active) |

| Compound | growth |
| --- | --- |
| COc1ccc(C(=O)c2cc3c(N)c(C(=O)Nc4cccc(Cl)c4C)sc3nc2C)cc1 | 14.4% (inactive) |
| O=c1[nH]c(=O)[nH]c(=S)[nH]1 | 103% (inactive) |
| CC(C)(O)C1CCCN1C(=O)c1ccccc1I (stereo not given) | 98.3% (inactive) |
| C=C(C)[C@@H]1CC[C@]2(CO)CC[C@]3(C)[C@H](CC[C@@H]4[C@@]5(C)CCCNC(C)(C)[C@@H]5CC[C@]43C)[C@@H]12 | 7.49% (active) |
| O=C(Nc1ccccc1)Oc1ccccc1-c1ccccc1 | 95.2% (inactive) |
| COc1ccc(NC(=O)c2sc3nc(C)c(C(=O)CCc4cccc(OC)c4)cc3c2N)cc1 | 78.3% (inactive) |
| Nc1nc(N)nc(NCc2ccccc2)n1 | 105% (inactive) |
| Cc1cc(C)c(C=O)c(C)c1 | 101% (inactive) |
| CC(=O)c1c[nH]c2ccc(-c3ccnc(Nc4ccc(NC(=O)c5cccc(F)c5)c(CN5CCOCC5)c4)n3)cc12 | 8.5% (active) |
| CCOc1ccc(/C=N/Nc2cc(C)nc3ccc(Cl)cc23)cc1 | 8.99% (active) |
| O=C(CN1CCOCC1)Nc1ccc2ncnc(Nc3ccc(Oc4cccc(F)c4)c(Cl)c3)c2c1 | 85.7% (inactive) |
| CC(c1ccccc1)n1ccnc1CO (stereo not given) | 98.9% (inactive) |
| COc1ccc2c(Nc3ccc(NS(C)(=O)=O)cc3)c3ccccc3nc2c1 | 4.96% (active) |
| O=C(CCN1CCCC1)Nc1ccc2c(Nc3ccccc3)c3ccccc3nc2c1 | 0.528% (active) |
| Cc1ccc(C2CC(c3cccc(Nc4ccncc4)c3)=NN2c2ccc(Cl)cc2)cc1 (stereo not given) | -52.2% (active) |
| O=C(Nc1nc2ccc(C(=O)N3CCN(c4ccc(Cl)c(Cl)c4)CC3)cc2s1)c1ccc(NCCc2ccccc2)c([N+](=O)[O-])c1 | 102% (inactive) |
| CC(=O)[C@@H]1CC[C@]2(C(=O)n3ccnc3)CC[C@]3(C)[C@H](CC[C@@H]4[C@@]5(C)Cc6c([nH]c7ccccc67)C(C)(C)[C@@H]5CC[C@]43C)[C@@H]12 | 87.7% (inactive) |
| O=S(=O)(NCCCNc1nccc(-c2c(-c3ccc(F)c(O)c3)nc3sccn23)n1)c1ccc(F)cc1 | 2.83% (active) |
| CC(C)[N+](C)(CCOC(COc1ccccc1)COc1ccccc1)C(C)C | 83.8% (inactive) |
| O=C(N/N=C/c1ccc(F)cc1)c1ccccc1Nc1cccc(C(F)(F)F)c1 | 100% (inactive) |
